Only some compounds are listed: those with a hit (about 3.8% of all), similar ones and a draw of the others.
SUMO Mot1 rescue = SUMOylation pathway inhibition by Mot1-301 growth rescue. S. cerevisiae Mot1-301 growth rescue, ATP luminescence, 38.5C; percent above DMSO median, 100 means doubled. growth rescue, % at 18.8 µM. 320,000 tested, 1% active. AID 2716;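 active means every valid replicate shows activation above 250% relative to neutral control wells; inactive means the rest, any valid replicate at or below 250%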
aDG glyco act = increases alpha dystroglycan glycosylation. 360,000 tested, 0.22% active. Pro5-aDG cells, alpha-DG glycosylation AlphaScreen (IIH6); 0% Pro5, 100% B10-LARGE cell signal. activation, % at 10 µM;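 active means activation of at least 8% versus controls, or a plate z-score of at least 8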;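 further: Pro5 are CHO cells carrying HIG-tagged alpha-DG that lacks glycosylation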
Yeast superoxide = lowers age-related superoxide in aged yeast cells; S. cerevisiae aged cells, superoxide DHE fluorescence; active compounds read low; superoxide response (% of plate mean), % at 10 µM; 330,000 tested, 0.18% active;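 active means superoxide response under a set limit, about three screen SD below normal, cut at about 65% in these data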;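 further: yeast aged for seven days with compound at 30 °C before DHE staining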
FAS TE block = inhibitors of human fatty acid synthase thioesterase domain; P49327; recombinant FAS-TE, OMFH fluorogenic substrate, fluorescence endpoint; inhibition, % at 15 µM; 360,000 tested, 0.67% active;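 active means compounds whose normalised, plate-corrected inhibition of enzyme fluorescence in the single-dose primary screen is 50% or more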
Cardio protect = myocardial damage modulation in H9c2 cells; protection from H2O2 cell death, % at 20 µM; H9c2 cardiomyocytes, H2O2 injury protection, ATPLite, 2 h; 360,000 tested, 0.63% active;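 active means compounds giving at least 50% protection of heart cells from peroxide-induced death in the single-dose screen, raw or plate-pattern-corrected value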
MPTP block = permeability transition pore inhibition. AID 602449. isolated mouse mitochondria, Ca2+ swelling absorbance, 30 min. inhibition, % at 10 µM. 360,000 tested, 1.4% active;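 active means inhibition of 50% or more, scaled per plate between neutral and stimulator controls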
Yeast Mot1 SUMO = inhibits SUMO pathway, affecting Mot1-301 yeast growth; shares compounds with SUMO Mot1 rescue; S. cerevisiae Mot1-301 galactose growth, ATP luminescence, 24 h; -100 = growth of slx-deleted rescue strain; growth activity, percent, % at 42 µM; 2,300 tested, under 10 active; AID 493004;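 active means Signal drops as the depositor expects, and the fitted half-maximal dose is no more than ten times the top valid tested dose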;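 further: more negative values mean stronger growth rescue toward the control strain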
Hits are given with their value.

Screening CCCNC(=O)c1csc2c1CCCCC2 returned SUMO Mot1 rescue inactive, aDG glyco act inactive, Yeast superoxide inactive, FAS TE block inactive, Cardio protect inactive and MPTP block inactive.
Screening Cc1ccc(-c2nc3c(Cl)cc(C(F)(F)F)cn3c2Cc2cccc(F)c2)cc1 returned aDG glyco act inactive, FAS TE block inactive, Cardio protect inactive and MPTP block inactive.
Screening CN(Cc1ccc2nsnc2c1)C(=O)C1CCC(=O)N(CCc2ccccc2)C1 (configuration not stated) returned aDG glyco act inactive, FAS TE block inactive, Cardio protect inactive and MPTP block inactive.
`COc1cc(CCC(=O)NC2(C)CCS(=O)(=O)C2)cc(OC)c1OC` (configuration not stated) gave SUMO Mot1 rescue inactive, aDG glyco act inactive, Yeast superoxide inactive, FAS TE block inactive, Cardio protect inactive and MPTP block inactive.
CCOC(=O)c1csc(NC(=O)c2ccc(S(=O)(=O)N(C)C)cc2)n1 was read as SUMO Mot1 rescue inactive, aDG glyco act inactive, Yeast superoxide inactive, FAS TE block inactive, Cardio protect inactive and MPTP block inactive.
`COc1ccc(NC(=O)Cn2nnc(C(=O)Nc3ccc(F)c(Cl)c3)c2N)cc1` gave SUMO Mot1 rescue 477, aDG glyco act inactive, Yeast superoxide inactive, FAS TE block inactive, Cardio protect inactive, MPTP block inactive and Yeast Mot1 SUMO inactive.
For COc1ccc(N2CCN(CCCNC(=O)CN3CCN(Cc4ccccc4C)C3=O)CC2)cc1 the results were aDG glyco act inactive, Yeast superoxide inactive, FAS TE block inactive, Cardio protect inactive and MPTP block inactive.
Screening O=C(NCc1ccc2c(c1)OCO2)Nc1ccc(Cl)cc1 returned SUMO Mot1 rescue inactive, aDG glyco act inactive, Yeast superoxide inactive, FAS TE block inactive, Cardio protect inactive and MPTP block inactive.
Screening CCOC(=O)c1ccc(C(=S)N2CCCC2)cc1 returned aDG glyco act inactive, FAS TE block inactive, Cardio protect inactive and MPTP block inactive.
O=C(OCCCCOC(=O)c1ccccc1)c1ccccc1 was read as SUMO Mot1 rescue 529, aDG glyco act inactive, Yeast superoxide inactive, FAS TE block inactive, Cardio protect inactive, MPTP block inactive and Yeast Mot1 SUMO inactive.
Screening Cc1nc(C)c(C(=O)OCC(=O)Nc2ccc(C)c(C)c2)s1 returned aDG glyco act inactive, FAS TE block inactive, Cardio protect inactive and MPTP block inactive.
CC(C)(C)c1ccc(C(=O)COC(=O)CN2C(=O)NC3(CCCC3)C2=O)cc1 was read as SUMO Mot1 rescue 522.3, aDG glyco act inactive, Yeast superoxide inactive, FAS TE block inactive, Cardio protect inactive, MPTP block inactive and Yeast Mot1 SUMO inactive.
Screening Cc1ccccc1-c1nnc(CN2CCC(C)CC2)o1 returned SUMO Mot1 rescue 403.0, aDG glyco act inactive, Yeast superoxide inactive, FAS TE block inactive, Cardio protect inactive, MPTP block inactive and Yeast Mot1 SUMO inactive.
O=C(CCOc1cccc(Br)c1)NNC(=O)COc1ccc(F)cc1 was read as aDG glyco act inactive, FAS TE block inactive, Cardio protect inactive and MPTP block inactive.
`COc1ccc(NC2=C(C)C(=O)CC2)cc1` gave SUMO Mot1 rescue 594, aDG glyco act inactive, Yeast superoxide inactive, FAS TE block inactive, Cardio protect inactive, MPTP block inactive and Yeast Mot1 SUMO inactive.
For CC1CCCN(C(=O)CCNS(=O)(=O)c2ccc3c(c2)c(=O)n(C)c(=O)n3C)C1 (configuration not stated) the results were SUMO Mot1 rescue inactive, aDG glyco act inactive, Yeast superoxide inactive, FAS TE block inactive, Cardio protect inactive and MPTP block inactive.
Screening CC(C)NC(=O)CCCc1cn(C)c2ccccc12 returned SUMO Mot1 rescue 503, aDG glyco act inactive, Yeast superoxide inactive, FAS TE block inactive, Cardio protect inactive, MPTP block inactive and Yeast Mot1 SUMO inactive.
Screening CCCCN(C)C(=O)CCC(=O)Nc1ccc2nc(N3CCN(C)CC3)cc(C)c2c1 returned SUMO Mot1 rescue 448.9, aDG glyco act inactive, Yeast superoxide inactive, FAS TE block inactive, Cardio protect inactive, MPTP block inactive and Yeast Mot1 SUMO inactive.
`Cc1ccc(CNC(=O)CCn2cc(-c3ccc(C)cc3)nc2CCN)cc1` gave SUMO Mot1 rescue active, aDG glyco act inactive, Yeast superoxide inactive, FAS TE block inactive, Cardio protect inactive, MPTP block inactive and Yeast Mot1 SUMO inactive.
Cc1cc(N2CCN(C)CC2)nc2ccc(NC(=S)N3CCC4(CC3)OCCO4)cc12 was read as SUMO Mot1 rescue active, aDG glyco act inactive, Yeast superoxide inactive, FAS TE block inactive, Cardio protect inactive, MPTP block inactive and Yeast Mot1 SUMO inactive.
Screening COc1ccc(CCNC(=O)C/C(C)=N/NC(=O)COc2ccc(C)cc2Br)cc1OC returned SUMO Mot1 rescue 904, aDG glyco act inactive, Yeast superoxide inactive, FAS TE block inactive, Cardio protect inactive, MPTP block inactive and Yeast Mot1 SUMO inactive.
COC(=O)[C@@H](NC(=O)Nc1ccc(S(N)(=O)=O)cc1)C(C)C was read as SUMO Mot1 rescue 373.3, aDG glyco act inactive, Yeast superoxide inactive, FAS TE block inactive, Cardio protect inactive, MPTP block inactive and Yeast Mot1 SUMO inactive.
`Nc1cc(C(F)(F)F)ccc1OCC1CCCO1` (configuration not stated) gave SUMO Mot1 rescue inactive, aDG glyco act inactive, Yeast superoxide inactive, FAS TE block inactive, Cardio protect inactive and MPTP block inactive.
`CCOC(=O)N1CCN(S(=O)(=O)N2CCCC(C(=O)NCCc3ccc(OCC)c(OCC)c3)C2)CC1` (configuration not stated) gave SUMO Mot1 rescue inactive, aDG glyco act inactive, Yeast superoxide inactive, FAS TE block inactive, Cardio protect inactive and MPTP block inactive.
For Cc1ccc(S(=O)(=O)N2CCCC2C(=O)NCCc2ccccc2)cc1 (configuration not stated) the results were SUMO Mot1 rescue 471, aDG glyco act inactive, Yeast superoxide inactive, FAS TE block inactive, Cardio protect inactive, MPTP block inactive and Yeast Mot1 SUMO inactive.
Screening Cc1ccccc1Nc1nc(NCc2ccco2)c2ccccc2n1 returned SUMO Mot1 rescue inactive, aDG glyco act inactive, Yeast superoxide inactive, FAS TE block inactive, Cardio protect inactive and MPTP block inactive.
Screening O=C(CCN1CCN(c2ccccc2)CC1)Nc1ccc(Cl)cc1 returned aDG glyco act inactive, Yeast superoxide inactive, FAS TE block inactive, Cardio protect inactive and MPTP block inactive.
